Compound activity (PubChem BioAssay)
Many of the other results were omitted from the sample, so hits are more common in it than they were.
PL synth Enamine – animal cell phospholipid biosynthesis inhibition, Enamine screen; ZR-82 CHO cells, pyrene fatty acid UV survival, CellTiter Blue; peroxisome-deficient CHO-K1 mutant line; plus DGAT-1, DGAT-2 and ACAT inhibitors; calls only at 10 µM; 20,000 compounds, 0.4% hits; AID 1347385;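 active = cell survival signal 2 SD away from solvent-only control wells, confirmed on one or two retests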;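 also: 3 h compound exposure then viability read about one day after UV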
Calls only; . = inactive; + = active, no number.

SMILES | PL synth Enamine
O=S(=O)(c1cccs1)N1CCN(Cn2nc(-c3ccco3)oc2=S)CC1 | .
CCOC(=O)c1c(C)[nH]c(C(=O)COC(=O)c2ccc(C)s2)c1C | .
c1ccc2c(c1)ncn2CN1CCOCC1 | .
CN=c1scc(-c2ccccc2F)n1/N=C/c1ccccc1F | +
OCCCNc1ncnc2sccc12 | .
Cc1ccccc1C1=NC(c2cc(Br)cc(Br)c2O)ON1 (configuration not stated) | .
O=C1NC2(Oc3ccccc31)C(=O)Nc1ccccc12 (configuration not stated) | .
CN=c1scc(-c2ccc(Br)cc2)n1/N=C/c1ccccc1F | .
CC1(C)Oc2ccccc2C2CC(c3ccc(-c4ccccc4)cc3)=NN21 (configuration not stated) | .
O=C1NC2(Oc3ccc(Br)cc3C3CC(c4ccccc4)=NN32)/C(=C/c2ccccc2)S1 (configuration not stated) | +
Cc1ccc(C(=NS(=O)(=O)c2ccc(C)cc2)NS(=O)(=O)c2ccc(C)cc2)cc1 | .
CC(=O)NCc1ccc(-c2csc(NC(=O)c3cc(C)on3)n2)s1 | .
O=C1Nc2ccc(Br)cc2C12NNc1ccccc1O2 (configuration not stated) | +
Cc1ccc(/C=C/C(=O)O)s1 | .
Cc1nn(-c2ccccc2)c2c1P(=S)(Nc1ccc([N+](=O)[O-])cc1)/C(=C1/N(C)c3ccccc3C1(C)C)C=N2 (configuration not stated) | .
Cc1cc(CSc2nnc(-c3cccs3)n2C2CC2)no1 | .
Cc1ccc(C)c(N=Nc2c(C)[nH]c3ccccc23)c1 | +
FC(F)(F)c1cccc(-c2nnn(Cc3ncc(-c4ccccc4)o3)n2)c1 | .
CN(C)c1ccc(N=Nc2nn[nH]n2)cc1 | .
CN1/C(=C2\C=NN(c3ccccc3)P2(=O)Nc2ccc([N+](=O)[O-])cc2)C(C)(C)c2ccccc21 (configuration not stated) | +
C=CCN(Cc1nc2c(Br)cc(Br)cc2c(=O)[nH]1)Cc1nc2c(Br)cc(Br)cc2c(=O)[nH]1 | .
Oc1[nH]c2ccc(Br)cc2c1N=Nc1ccccn1 | .
CNS(=O)(=O)c1ccc(/C(C)=N/Nc2cc(C)c3cc(C)cc(C)c3n2)cc1 | +
Cc1cc(=S)[nH]c2ccccc12 | .
CN(C)C(CNc1ncnc2sccc12)c1cccs1 (configuration not stated) | .
SMILES | PL synth Enamine
COc1cc(OC)c(OC)cc1/C=N/n1cc(-c2ccccc2)[nH]c1=S | .
O=c1c2cc([N+](=O)[O-])ccc2oc2ccc([N+](=O)[O-])cc12 | .
c1ccc(C2=NN3C(C2)c2ccccc2OC32CCCC2)cc1 (configuration not stated) | .
O=[N+]([O-])c1ccc(N=Nc2c(O)[nH]c3ccc(Br)cc23)cc1 | +
O=c1c2ccc(Cl)cc2[nH]c(=S)n1C1CCCC1 | .
c1ccc(C2=NN3C(C2)c2ccccc2OC32CCCCC2)cc1 (configuration not stated) | .
CCOC(=O)c1c(C)[nH]c(N=Nc2ccc3c(c2)OCO3)c1C | +
S=c1sc(SCCOc2cccc(Br)c2)nn1-c1ccccc1 | .
O=C1Oc2c(cc3c4c2CCCN4CCC3)P(=Nc2ccccc2[N+](=O)[O-])(N2CCOCC2)N1c1ccc(Cl)c(Cl)c1 (configuration not stated) | .
C/C(=N\NS(=O)(=O)c1ccc(C)cc1)c1ccc2c(c1)OCCO2 | .
CSc1ccc(COc2ncnc3sc4c(c23)CCC4)cc1 | .
O=C1NC2(Oc3ccccc3C3CC(c4ccccc4)=NN32)/C(=C/c2cccc(OCc3ccccc3)c2)S1 (configuration not stated) | +
CCOC(=O)c1c(C)[nH]c(C(=O)O)c1C | .
CCC(CO)[n+]1c(C)cc(C=C2Sc3ccccc3N2Cc2ccccc2)cc1C (configuration not stated) | +
C1CCc2c(sc3nc(CN4CCOCC4)nc(NC4CC4)c23)C1 | .
CCN(CC)S(=O)(=O)c1ccc(N=Nc2c(O)[nH]c3c(C)cc(C)cc23)nc1 | .
Cc1cc([N+](=O)[O-])ccc1NP1(=O)/C(=C2/N(C)c3ccccc3C2(C)C)C=NN1c1ccccc1 (configuration not stated) | .
Cc1cc(C)c2[nH]c(O)c(N=Nc3ccccn3)c2c1 | +
O=C1Nc2ccc([N+](=O)[O-])cc2C12NNc1ccccc1O2 (configuration not stated) | +
O=c1[nH]nc(SCc2cc(Cl)cc3c2OCOC3)n1CC1CCCO1 (configuration not stated) | .
COC(=O)C1=C(C)NC(C)=C(C(=O)OC)C1C(=O)OCc1ccc(C(=O)OC)o1 | .
CCOC(=O)C/C(C)=N/NC(N)=S | .
CCCn1nc(C(=O)NNC(=O)c2ccc(Br)s2)ccc1=O | .
CC(C)(C)N/N=C/c1cc(Br)c(O)c(Br)c1 | .
Cc1ccc(N=Nc2cc(C(C)(C)C)cc(Br)c2O)cc1 | +
SMILES | PL synth Enamine
N=C(N)N=Nc1c(O)[nH]c2ccccc12 | .
O=[N+]([O-])c1ccc2[nH]c(O)c(N=Nc3ccc(Cl)c(Cl)c3)c2c1 | .
CCCC(=O)Nc1nc2c(s1)CC(C)CC2 (configuration not stated) | .
CN(C)c1ccc(N=Nc2ccccc2Cl)cc1 | +
C=CCn1c(SC(C)C(=O)NC(N)=O)nnc1C1CCS(=O)(=O)C1 (configuration not stated) | .
CCC1(C)Oc2ccccc2C2CC(c3ccccc3)=NN21 (configuration not stated) | .
CN(C)c1ccc(N=Nc2ccccc2Br)cc1 | +
S=c1[nH]c2ccccc2n1Cc1ccc(Cl)cc1Cl | .
CN1c2ccccc2C(C)(C)C12C=Cc1cc([N+](=O)[O-])ccc1O2 (configuration not stated) | .
C=CCn1c(SCC(C)=O)nc2sc3c(c2c1=O)CCCC3 | .
O=C1Nc2ccc(Br)cc2C1(O)C(F)(F)F (configuration not stated) | .
CC(C)(C)c1cc(C=Nc2cc(C(C)(C)C)cc(C(C)(C)C)c2O)c(O)c(C(C)(C)C)c1 | .
S=c1[nH]nc(-c2ccc(Cl)cc2Cl)n1/N=C/C(Br)=C/c1ccccc1 | .
CCN1C(=Cc2cc(C)[n+](CCO)c(C)c2)Sc2ccccc21 | .
C1=CC2C1C1CCC2C(Oc2ccccc2)C1 (configuration not stated) | .
CCN1C(=Cc2cc(C)[n+](N3CCN(C)CC3)c(C)c2)Sc2ccccc21 | .
ClC1(Cl)CC1CNc1ncnc2sccc12 (configuration not stated) | +
O=C(CSc1nnc2n1CCCCC2)N1N=C(c2cccs2)CC1c1cccs1 (configuration not stated) | .
Clc1cccc(C2=NNC(=Nc3ccccc3Cl)SC2)c1 | .
CN(C)c1ccc(C=Nc2ccc(N=Cc3ccc(N(C)C)cc3)cc2)cc1 | .
CC(C)(C)NC(=S)NC(=O)c1ccco1 | .
O=C(CCN1C(=O)NC2(CCCC2)C1=O)Nc1nc(-c2ccc(Cl)s2)cs1 | .
CN(C)c1ccc(N=Cc2sc3ccccc3c2Cl)cc1 | .
Oc1[nH]c2ccc(Br)cc2c1N=Nc1ccc(Cl)c(Cl)c1 | .
CC1CCCCN1C(=O)CSc1nnc(C2CCS(=O)(=O)C2)o1 (configuration not stated) | .
CN(C)c1ccc(N=Nc2ccc(S(=O)(=O)O)cc2)cc1 | .
CN=c1scc(-c2ccccc2F)n1/N=C/c1ccccc1 | .
FC(F)Oc1ccc(/C=N/n2cn[nH]c2=S)cc1 | .
